In PubChem BioAssay AID1159580 (chemical genetic matrix, 2015):
In all, about 5,500 compounds went through this assay and about 2,000 (36%) were called active. Another 18% or so got no clear call; they are omitted. No stated cut-off is given here; in the data, active means normalized growth mostly below about 0.91 (no sharp cut-off); inconclusive means no clear call, values can overlap the other calls; inactive means mostly above about 0.92. The list shows a part of the results.

Experiment: chemical genetic growth profiling, strain panel (AID 1159580);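 further: tested at 20 µM; growth read once vehicle control cultures reached saturation at 30 °C; 1 = growth at the plate median or of vehicle wells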
Settings: growth OD

Measured: normalized growth

COP(=S)(OC)SCn1nnc2ccccc2c1=O
inactive: S. cerevisiae deletion strains, locus YJR075W, strain HOC1, stronger effect = lower value 0.975 | S. cerevisiae deletion strains, locus YKL068W, stronger effect = lower value 0.995 | S. cerevisiae deletion strains, locus YKL085W, strain MDH1 (second series), stronger effect = lower value 0.985 | S. cerevisiae deletion strains, locus YKL085W, strain MDH1, stronger effect = lower value 0.985 | S. cerevisiae deletion strains, locus YKL160W, strain elf1, stronger effect = lower value 0.989 | S. cerevisiae deletion strains, locus YKL190W, strain CNB1, stronger effect = lower value 0.976 | S. cerevisiae deletion strains, locus YKR001C, strain vps1, stronger effect = lower value 0.969 | S. cerevisiae deletion strains, locus YKR026C, strain gcn3, stronger effect = lower value 1.01 | S. cerevisiae deletion strains, locus YKR091W, strain srl3, stronger effect = lower value 1.01 | S. cerevisiae deletion strains, locus YLL001W, strain dnm1, stronger effect = lower value 1.01 | S. cerevisiae deletion strains, locus YLL026W, stronger effect = lower value 0.999 | S. cerevisiae deletion strains, locus YLL041C, strain sdh2, stronger effect = lower value 1 | S. cerevisiae deletion strains, locus YLR027C, strain aat2, stronger effect = lower value 0.996 | S. cerevisiae deletion strains, locus YLR039C, strain RIC1, stronger effect = lower value 0.974 | S. cerevisiae deletion strains, locus YLR058C, strain SHM2, stronger effect = lower value 0.971 | S. cerevisiae deletion strains, locus YLR102C, strain apc9, stronger effect = lower value 0.98 | S. cerevisiae deletion strains, locus YLR113W, strain HOG1, stronger effect = lower value 1.01 | S. cerevisiae deletion strains, locus YLR221C, strain rsa3, stronger effect = lower value 0.971 | S. cerevisiae deletion strains, locus YLR258W, strain gsy2, stronger effect = lower value 1 | S. cerevisiae deletion strains, locus YLR262C, strain YPT6 (second series), stronger effect = lower value 0.96 | S. cerevisiae deletion strains, locus YLR262C, strain YPT6, stronger effect = lower value 0.941 | S. cerevisiae deletion strains, locus YLR268W, strain sec22, stronger effect = lower value 0.963 | S. cerevisiae deletion strains, locus YLR320W, strain mms22, stronger effect = lower value 1 | S. cerevisiae deletion strains, locus YLR330W, strain CHS5, stronger effect = lower value 0.981 | S. cerevisiae deletion strains, locus YLR342W, strain FKS1 (second series), stronger effect = lower value 0.921 | S. cerevisiae deletion strains, locus YLR342W, strain FKS1, stronger effect = lower value 0.986 | S. cerevisiae deletion strains, locus YLR357W, strain rsc2, stronger effect = lower value 0.885 | S. cerevisiae deletion strains, locus YLR370C, strain arc18, stronger effect = lower value 1.02 | S. cerevisiae deletion strains, locus YLR371W, strain rom2, stronger effect = lower value 0.98 | S. cerevisiae deletion strains, locus YLR384C, strain iki3, stronger effect = lower value 0.993 | S. cerevisiae deletion strains, locus YLR418C, strain cdc73, stronger effect = lower value 0.985 | S. cerevisiae deletion strains, locus YML016C, strain PPZ1, stronger effect = lower value 0.981 | S. cerevisiae deletion strains, locus YML032C, strain rad52, stronger effect = lower value 0.977 | S. cerevisiae deletion strains, locus YML120C, strain ndi1, stronger effect = lower value 1.01 | S. cerevisiae deletion strains, locus YML124C, strain tub3, stronger effect = lower value 0.999 | S. cerevisiae deletion strains, locus YMR058W, strain fet3, stronger effect = lower value 0.974 | S. cerevisiae deletion strains, locus YMR078C, strain ctf18, stronger effect = lower value 0.981 | S. cerevisiae deletion strains, locus YMR125W, strain sto1, stronger effect = lower value 1.01 | S. cerevisiae deletion strains, locus YMR129W, stronger effect = lower value 1.01 | S. cerevisiae deletion strains, locus YMR205C, strain PFK2, stronger effect = lower value 1.03 | S. cerevisiae deletion strains, locus YMR223W, strain ubp8, stronger effect = lower value 0.962 | S. cerevisiae deletion strains, locus YMR231W, strain pep5, stronger effect = lower value 0.969 | S. cerevisiae deletion strains, locus YMR263W, strain SAP30, stronger effect = lower value 0.95 | S. cerevisiae deletion strains, locus YMR307W, strain GAS1, stronger effect = lower value 0.993 | S. cerevisiae deletion strains, locus YNL067W, strain RPL9B, stronger effect = lower value 0.941 | S. cerevisiae deletion strains, locus YNL071W, strain lat1, stronger effect = lower value 0.98 | S. cerevisiae deletion strains, locus YNL128W, strain TEP1, stronger effect = lower value 0.954 | S. cerevisiae deletion strains, locus YNL153C, strain GIM3, stronger effect = lower value 0.974 | S. cerevisiae deletion strains, locus YNL183C, strain NPR1, stronger effect = lower value 0.891 | S. cerevisiae deletion strains, locus YNL209W, strain ssb2, stronger effect = lower value 1.01 | S. cerevisiae deletion strains, locus YNL233W, strain BNI4, stronger effect = lower value 0.975 | S. cerevisiae deletion strains, locus YNL248C, strain rpa49, stronger effect = lower value 0.951 | S. cerevisiae deletion strains, locus YNL250W, strain rad50, stronger effect = lower value 0.978 | S. cerevisiae deletion strains, locus YNL271C, strain bni1, stronger effect = lower value 0.977 | S. cerevisiae deletion strains, locus YNL298W, strain CLA4, stronger effect = lower value 0.959 | S. cerevisiae deletion strains, locus YNL307C, strain MCK1, stronger effect = lower value 0.995 | S. cerevisiae deletion strains, locus YNL322C, strain KRE1 (second series), stronger effect = lower value 1 | S. cerevisiae deletion strains, locus YNL322C, strain KRE1, stronger effect = lower value 0.979 | S. cerevisiae deletion strains, locus YNR049C, strain mso1, stronger effect = lower value 1.01 | S. cerevisiae deletion strains, locus YNR052C, strain pop2, stronger effect = lower value 0.99 | S. cerevisiae deletion strains, locus YOL006C, strain TOP1, stronger effect = lower value 0.829 | S. cerevisiae deletion strains, locus YOL012C, strain htz1 1.5 | S. cerevisiae deletion strains, locus YOL147C, strain pex11, stronger effect = lower value 0.99 | S. cerevisiae deletion strains, locus YOR001W, strain rrp6, stronger effect = lower value 0.973 | S. cerevisiae deletion strains, locus YOR061W, strain CKA2, stronger effect = lower value 0.955 | S. cerevisiae deletion strains, locus YOR069W, strain VPS5, stronger effect = lower value 0.992 | S. cerevisiae deletion strains, locus YOR070C, strain gyp1, stronger effect = lower value 0.986 | S. cerevisiae deletion strains, locus YOR080W, strain dia2, stronger effect = lower value 0.998 | S. cerevisiae deletion strains, locus YOR083W, strain WHI5, stronger effect = lower value 0.976 | S. cerevisiae deletion strains, locus YOR106W, strain vam3, stronger effect = lower value 0.918 | S. cerevisiae deletion strains, locus YOR136W, strain idh2, stronger effect = lower value 1.01 | S. cerevisiae deletion strains, locus YOR144C, strain elg1, stronger effect = lower value 0.988 | S. cerevisiae deletion strains, locus YOR184W, strain ser1, stronger effect = lower value 0.951 | S. cerevisiae deletion strains, locus YOR231W, strain MKK1, stronger effect = lower value 0.985 | S. cerevisiae deletion strains, locus YOR265W, strain rbl2, stronger effect = lower value 1 | S. cerevisiae deletion strains, locus YOR270C, strain vph1, stronger effect = lower value 0.858 | S. cerevisiae deletion strains, locus YOR290C, strain snf2, stronger effect = lower value 0.976 | S. cerevisiae deletion strains, locus YOR316C, strain cot1, stronger effect = lower value 0.971 | S. cerevisiae deletion strains, locus YPL051W, strain arl3, stronger effect = lower value 0.973 | S. cerevisiae deletion strains, locus YPL055C, strain LGE1, stronger effect = lower value 0.951 | S. cerevisiae deletion strains, locus YPL078C, strain atp4, stronger effect = lower value 0.992 | S. cerevisiae deletion strains, locus YPL106C, strain sse1, stronger effect = lower value 1.02 | S. cerevisiae deletion strains, locus YPL240C, strain hsp82, stronger effect = lower value 1.01 | S. cerevisiae deletion strains, locus YPL241C, strain CIN2, stronger effect = lower value 0.978 | S. cerevisiae deletion strains, locus YPL256C, strain CLN2, stronger effect = lower value 1 | S. cerevisiae deletion strains, locus YPR119W, strain clb2, stronger effect = lower value 0.994 | S. cerevisiae deletion strains, locus YPR141C, strain kar3, stronger effect = lower value 0.969 | S. cerevisiae deletion strains, locus YPR163C, strain tif3, stronger effect = lower value 0.99 | S. cerevisiae deletion strains, locus YPR167C, strain met16, stronger effect = lower value 0.981 | S. cerevisiae deletion strains, strain wtn01, stronger effect = lower value 0.981 | S. cerevisiae strains, strain wild type, stronger effect = lower value 0.977
active: S. cerevisiae deletion strains, locus YKL009W, strain mrt4, stronger effect = lower value 0.866
